Source: PubChem BioAssay (NCI)
This is part of a sample that, as a whole, favours compounds with a hit. Of some 83,000 tested, about 20% had one in any assay.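 In brief: 96-well plates, 48 h treatment, single concentration, percent growth endpoint.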 Calls of active or inactive are those of the source. The calls were made as follows: active = growth percent below 10; inactive = the rest.

Legend:
Test in all cases: NCI-60 one-dose screen, 48 h (100 = growth as untreated, 0 = no growth, -100 = all killed)
Conditions in all cases: 10 µM unless noted
NCI-H23 lung = system: NCI-H23 lung
NCI-H226 lung = system: NCI-H226 lung
NCI-H322M lung = system: NCI-H322M lung
HOP-62 NSCLC = system: HOP-62 NSCLC
NCI-H460 lung = system: NCI-H460 lung
HOP-92 NSCLC = system: HOP-92 NSCLC
NCI-H522 lung = system: NCI-H522 lung
A549/ATCC NSCLC = system: A549/ATCC NSCLC
786-0 renal = system: 786-0 renal
COLO 205 colon = system: COLO 205 colon
DU-145 prostate = system: DU-145 prostate
K-562 leukemia = system: K-562 leukemia
MALME-3M melanoma = system: MALME-3M melanoma
RXF 393 renal = system: RXF 393 renal
SF-268 CNS = system: SF-268 CNS
SF-295 CNS = system: SF-295 CNS
SF-539 CNS = system: SF-539 CNS
UACC-257 melanoma = system: UACC-257 melanoma
M14 melanoma = system: M14 melanoma
MDA-MB-231 breast = system: MDA-MB-231 breast

Measured: growth

CC1=C(C(=O)c2ccccc2)C(c2ccc(-n3cncn3)cc2)n2c(nc3ccccc32)N1 (stereo unspecified)
inactive: NCI-H23 lung 87.9% | NCI-H226 lung 87.4% | NCI-H322M lung 79.5% | HOP-62 NSCLC 71.5% | NCI-H460 lung 80.5% | HOP-92 NSCLC 76.1% | NCI-H522 lung 83.2% | A549/ATCC NSCLC 77.1% | 786-0 renal 96.8% | COLO 205 colon 95.4% | DU-145 prostate 71.7% | K-562 leukemia 74.6% | MALME-3M melanoma 81% | RXF 393 renal 73.6% | SF-268 CNS 77.1% | SF-295 CNS 84% | SF-539 CNS 39.1% | UACC-257 melanoma 89.1% | M14 melanoma 99.2%

O=C1Nc2cc(Cl)ccc2/C1=C/c1cccc(OCc2ccccn2)c1
inactive: NCI-H23 lung 19.6% | NCI-H226 lung 38.6% | NCI-H322M lung 68.2% | HOP-62 NSCLC 17.4% | NCI-H460 lung 13.9% | A549/ATCC NSCLC 37.5% | 786-0 renal 10.8% | COLO 205 colon 51.7% | MALME-3M melanoma 36.4% | SF-268 CNS 13.1% | SF-295 CNS 13.6% | UACC-257 melanoma 44.4%
active: HOP-92 NSCLC -3.65% | NCI-H522 lung -42.4% | DU-145 prostate 9.98% | K-562 leukemia 4.79% | RXF 393 renal -3.29% | SF-539 CNS -48.2% | M14 melanoma -9.46%

O=c1[nH]n(C(=S)N/N=C/c2ccccc2Cl)c(=O)c2ccccc12
active: NCI-H23 lung -43.6% | NCI-H226 lung -19.9% | NCI-H322M lung 5.29% | HOP-62 NSCLC -2.31% | HOP-92 NSCLC -0.742% | NCI-H522 lung -61.7% | A549/ATCC NSCLC 7.02% | COLO 205 colon -60.9% | K-562 leukemia 4.54% | RXF 393 renal -57.7% | SF-539 CNS -20.2% | M14 melanoma -41.9%
inactive: NCI-H460 lung 14.5% | 786-0 renal 12.9% | DU-145 prostate 15.1% | MALME-3M melanoma 28.3% | SF-268 CNS 28.5% | SF-295 CNS 15.9% | UACC-257 melanoma 37.2%

C=C1CC[C@@H]2[C@]3(C)COC(c4cn(-c5ccccc5)nc4-c4ccccc4)O[C@@H]3CC[C@@]2(C)[C@@H]1C/C=C1/C(=O)OC[C@H]1O (stereo partly specified)
active: NCI-H23 lung -84.7% | NCI-H226 lung -90.4% | HOP-62 NSCLC -68.1% | NCI-H460 lung -75.9% | HOP-92 NSCLC -88.1% | NCI-H522 lung -88.1% | A549/ATCC NSCLC -22.2% | 786-0 renal -61.3% | COLO 205 colon -90.9% | DU-145 prostate 8.33% | K-562 leukemia -29.9% | MALME-3M melanoma -90.2% | RXF 393 renal -90.8% | SF-268 CNS 8.39% | SF-295 CNS -97.5% | SF-539 CNS -98.6% | UACC-257 melanoma -77.2% | M14 melanoma -80.4%
inactive: NCI-H322M lung 29.1%

Cc1c(C(=O)NNC(=O)c2ccc(Cl)cc2)nnn1-c1ccc(Br)cc1
inactive: NCI-H23 lung 102% | NCI-H226 lung 97.1% | NCI-H322M lung 91% | HOP-62 NSCLC 98.4% | NCI-H460 lung 107% | HOP-92 NSCLC 91.6% | NCI-H522 lung 97.6% | A549/ATCC NSCLC 100% | 786-0 renal 98.8% | COLO 205 colon 104% | DU-145 prostate 109% | K-562 leukemia 91.3% | MALME-3M melanoma 93.8% | RXF 393 renal 93.1% | SF-268 CNS 108% | SF-295 CNS 90.9% | SF-539 CNS 94.2% | UACC-257 melanoma 97.7% | M14 melanoma 98.8%

COc1cccc(-c2c(C#N)c(-c3ccc(Cl)cc3)nc3n[nH]c(-c4ccc(Cl)cc4)c23)c1
active: HOP-92 NSCLC -5.01% | COLO 205 colon 3.25% | K-562 leukemia 5.73%
inactive: NCI-H23 lung 64.5% | NCI-H226 lung 47.8% | NCI-H322M lung 82.8% | HOP-62 NSCLC 53.8% | NCI-H460 lung 34.3% | NCI-H522 lung 43.8% | A549/ATCC NSCLC 41.9% | 786-0 renal 46.1% | DU-145 prostate 58.5% | MALME-3M melanoma 59.7% | RXF 393 renal 39.3% | SF-268 CNS 65.9% | SF-295 CNS 64.5% | SF-539 CNS 38.1% | UACC-257 melanoma 54.4% | M14 melanoma 36.8%

O=C(Nc1ccc(C(F)(F)F)cc1)Nc1ccc2oc(=O)ccc2c1
inactive: NCI-H226 lung 26.6% | NCI-H322M lung 41.1% | HOP-62 NSCLC 50.1% | NCI-H460 lung 15.9% | A549/ATCC NSCLC 14.1% | 786-0 renal 53.8% | DU-145 prostate 27.9% | MDA-MB-231 breast 14.6% | RXF 393 renal 56.5% | SF-268 CNS 50.9% | SF-539 CNS 32.2% | M14 melanoma 16.3%
active: NCI-H23 lung 3.56% | HOP-92 NSCLC -5.11% | NCI-H522 lung -10.4% | COLO 205 colon -26.4% | MALME-3M melanoma -1.86% | SF-295 CNS -7.66% | UACC-257 melanoma 0.986%

Cc1ccc(-c2nnc3ccc(N/N=C/c4ccccc4)nn23)cc1
inactive: NCI-H23 lung 60.5% | NCI-H226 lung 98% | NCI-H322M lung 91.4% | HOP-62 NSCLC 88.5% | NCI-H460 lung 68.5% | HOP-92 NSCLC 70.5% | NCI-H522 lung 105% | A549/ATCC NSCLC 93.1% | 786-0 renal 99% | COLO 205 colon 98.4% | DU-145 prostate 75.9% | MALME-3M melanoma 95.6% | MDA-MB-231 breast 80.1% | RXF 393 renal 94.3% | SF-268 CNS 57.8% | SF-295 CNS 52.3% | SF-539 CNS 80.8% | UACC-257 melanoma 103% | M14 melanoma 67.3%

CC1=C(C(=O)OCc2ccccc2)C(c2c(O)cc(O)cc2O)n2c(nc3ccccc32)N1 (stereo unspecified)
active: NCI-H522 lung 1.19%
inactive: NCI-H23 lung 65.9% | NCI-H226 lung 62.2% | NCI-H322M lung 94.1% | HOP-62 NSCLC 47.8% | NCI-H460 lung 29.6% | HOP-92 NSCLC 83.1% | A549/ATCC NSCLC 56.7% | 786-0 renal 49.4% | COLO 205 colon 63.5% | DU-145 prostate 82.3% | K-562 leukemia 17.4% | MALME-3M melanoma 52.7% | RXF 393 renal 25.5% | SF-268 CNS 52.7% | SF-295 CNS 25.4% | SF-539 CNS 16.8% | UACC-257 melanoma 47.9% | M14 melanoma 41.7%

N#Cc1ccc(C(=O)Nn2c(N)cc3ccccc3c2=O)cc1
inactive: NCI-H23 lung 93.8% | NCI-H226 lung 84.4% | NCI-H322M lung 94.7% | HOP-62 NSCLC 99.3% | NCI-H460 lung 80.3% | HOP-92 NSCLC 88.2% | NCI-H522 lung 95% | A549/ATCC NSCLC 94.4% | 786-0 renal 98.3% | COLO 205 colon 112% | DU-145 prostate 115% | K-562 leukemia 89.6% | MALME-3M melanoma 77.9% | RXF 393 renal 104% | SF-268 CNS 106% | SF-295 CNS 99% | SF-539 CNS 90% | UACC-257 melanoma 99.5% | M14 melanoma 94.5%

O=C(NNc1nc2cc(F)ccc2n2c(C(=O)N3CCN(C4CC4)CC3)ccc12)c1ncccn1
inactive: NCI-H23 lung 38.4% | NCI-H226 lung 11.4% | NCI-H322M lung 29.9% | HOP-62 NSCLC 20% | HOP-92 NSCLC 69.2% | NCI-H522 lung 67.1% | A549/ATCC NSCLC 24.5% | DU-145 prostate 47.8% | MALME-3M melanoma 33.2% | MDA-MB-231 breast 43.6% | RXF 393 renal 64.8% | SF-268 CNS 29.9% | SF-539 CNS 12.9% | UACC-257 melanoma 19.7%
active: NCI-H460 lung 8.44% | 786-0 renal -9.79% | COLO 205 colon 7.77% | SF-295 CNS -33.9%

CN1CCN(c2ccc3c(c2)nc(NNC(=O)c2ncccn2)c2cccn23)CC1
active: NCI-H23 lung 4.51% | NCI-H226 lung -22.8% | NCI-H322M lung -7.59% | HOP-62 NSCLC -19.7% | NCI-H460 lung 3.42% | HOP-92 NSCLC -14.8% | NCI-H522 lung -7.36% | 786-0 renal -96.8% | COLO 205 colon -85.7% | DU-145 prostate 1.57% | MALME-3M melanoma -41.8% | MDA-MB-231 breast -45.8% | RXF 393 renal -53.6% | SF-268 CNS -15.7% | SF-295 CNS -90% | SF-539 CNS -83% | M14 melanoma -53.5%
inactive: A549/ATCC NSCLC 12.5% | UACC-257 melanoma 17.8%

O=C(N/N=C/c1ccc(-c2ccc(O)cc2)s1)c1[nH]c2ccc(Br)cc2c1-c1ccccc1
inactive: NCI-H226 lung 27.6% | NCI-H322M lung 29.8% | HOP-62 NSCLC 21.2% | NCI-H522 lung 18.6% | A549/ATCC NSCLC 23.8% | DU-145 prostate 30.1% | SF-268 CNS 28.9% | UACC-257 melanoma 53.9%
active: NCI-H23 lung 7.67% | NCI-H460 lung -18.3% | HOP-92 NSCLC -24.8% | 786-0 renal -28% | COLO 205 colon -32.9% | K-562 leukemia 2.31% | MALME-3M melanoma -2.08% | RXF 393 renal -29.5% | SF-295 CNS 0.137% | SF-539 CNS -57.2% | M14 melanoma 9.8%
